PubChem BioAssay (NCATS)
Records with an inconclusive call do not appear. Active and inactive are the calls of the source. Unless noted, calls follow the shape of the dose curve; as a rule, active = well fitted curve in the direction sought with a large enough effect; inconclusive = small, poorly fitted or top-dose-only effect, or another doubt; inactive = no such curve, though single readings can be large; an effect the other way counts as inactive or inconclusive.

Tests used:
[1] = qHTS for Activators of Parkin Expression: LOPAC Validation Assay (FLuc Reporter) (AID 720573;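 also: 0% = DMSO and 100% = positive control compounds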)
Method in brief: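 Neuronal cell line stably carrying FLuc/NLuc coincidence reporter under Parkin promoter; cells plated 24 h, then compounds added in 7-point dose response for 24 h at 37 C. FLuc luminescence read; normalized to DMSO and positive control (100%).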

[2] = biological target: T1, Hexokinase-4 (Homo sapiens) + Glucokinase regulatory protein (Homo sapiens) (UniProt P35557+Q14397); assay: qHTS assay for inhibitors of recombinant human GCK-GKRP interaction: Diaphorase-coupled assay (AID 743205)
T1 sequence (P35557 whole entry, looked up): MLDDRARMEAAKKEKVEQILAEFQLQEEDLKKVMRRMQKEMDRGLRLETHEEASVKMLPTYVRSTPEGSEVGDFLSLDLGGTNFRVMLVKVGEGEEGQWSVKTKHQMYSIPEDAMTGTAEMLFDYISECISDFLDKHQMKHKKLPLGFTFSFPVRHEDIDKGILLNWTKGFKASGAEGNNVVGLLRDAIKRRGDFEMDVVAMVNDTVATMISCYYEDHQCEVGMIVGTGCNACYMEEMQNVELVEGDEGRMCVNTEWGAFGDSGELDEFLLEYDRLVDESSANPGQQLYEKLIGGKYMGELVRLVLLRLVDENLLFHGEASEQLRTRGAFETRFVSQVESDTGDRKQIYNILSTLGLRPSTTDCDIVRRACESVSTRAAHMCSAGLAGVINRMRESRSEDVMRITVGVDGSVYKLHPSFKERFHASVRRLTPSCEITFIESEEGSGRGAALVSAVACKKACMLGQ
T1 sequence (Q14397 whole entry, looked up): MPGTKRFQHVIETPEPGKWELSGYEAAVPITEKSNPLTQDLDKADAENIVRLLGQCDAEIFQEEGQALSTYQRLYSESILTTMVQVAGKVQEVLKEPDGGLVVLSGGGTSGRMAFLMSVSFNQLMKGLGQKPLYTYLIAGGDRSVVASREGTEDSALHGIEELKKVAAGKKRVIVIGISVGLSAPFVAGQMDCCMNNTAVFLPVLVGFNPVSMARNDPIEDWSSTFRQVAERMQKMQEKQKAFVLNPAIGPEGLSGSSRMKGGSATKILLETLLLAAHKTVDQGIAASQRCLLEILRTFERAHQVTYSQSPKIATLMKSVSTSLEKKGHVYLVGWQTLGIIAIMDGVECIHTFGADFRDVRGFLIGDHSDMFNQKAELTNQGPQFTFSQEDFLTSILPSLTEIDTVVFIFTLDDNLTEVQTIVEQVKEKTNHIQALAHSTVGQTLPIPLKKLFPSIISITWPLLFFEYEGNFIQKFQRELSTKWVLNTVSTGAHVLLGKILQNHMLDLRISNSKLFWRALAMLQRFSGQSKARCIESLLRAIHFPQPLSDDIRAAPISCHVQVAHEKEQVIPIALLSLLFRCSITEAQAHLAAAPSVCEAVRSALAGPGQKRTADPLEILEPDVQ
Method in brief: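 GST-GCK (10 nM) with FLAG-GKRP (10 nM), 5 mM glucose and 0.4 mM ATP in pH 7.6 Hepes; compounds preincubated 20 min with substrate. G6PDH/diaphorase coupling converts resazurin to resorufin, read kinetically (ex 525/em 590 nm) for 30 min.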

[3] = biological target: T1, Hexokinase-4 (Homo sapiens) + Glucokinase regulatory protein (Homo sapiens); assay: qHTS assay for inhibitors of recombinant human GCK-GKRP interaction: ADP-Glo assay (AID 743206);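 also: plate controls were DMSO plus enzyme for no effect and no enzyme for full effect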
Method in brief: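 GST-GCK and FLAG-GKRP (15 nM each in the dispensed mix, with 2 uM S6P) react with 0.4 mM ATP and 5 mM glucose (final) in Hepes pH 7.6 for 60 min at room temperature. ADP is measured by ADP-Glo luminescence.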

[4] = qHTS Assay for Identifying Gametocytocidal Compounds (AID 743244);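 also: % is scaled to controls: 0 for no effect and ±100 for the full control effect; actives lower the fluorescent signal which means gametocytes are killed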; conditions: P. falciparum 3D7 stage III-V gametocytes, alamarBlue, 72 h; max response: stronger effect = lower value
Method in brief: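 Viability read-out was resazurin reduction (alamarBlue, 24 h) measured at Ex 525/Em 598 nm. Beforehand, late-stage (III-V) 3D7 P. falciparum gametocytes at 20,000 cells/well were incubated with compound 72 h at 37C under 5% CO2.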

[5] = biological target: Atrial natriuretic peptide receptor 1 (Homo sapiens) (UniProt P16066); assay: Natriuretic polypeptide receptor (hNpr1) antagonism - Pilot screen (AID 1347049; calls by dose curve;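 also: agonist-evoked cGMP luminescence read 20 min after hNppA addition; series mostly up to about 58 µM; % is scaled to controls: 0 for no effect and ±100 for the full control effect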)
Sequence of Atrial natriuretic peptide receptor 1 (Homo sapiens) (P16066 whole entry, looked up): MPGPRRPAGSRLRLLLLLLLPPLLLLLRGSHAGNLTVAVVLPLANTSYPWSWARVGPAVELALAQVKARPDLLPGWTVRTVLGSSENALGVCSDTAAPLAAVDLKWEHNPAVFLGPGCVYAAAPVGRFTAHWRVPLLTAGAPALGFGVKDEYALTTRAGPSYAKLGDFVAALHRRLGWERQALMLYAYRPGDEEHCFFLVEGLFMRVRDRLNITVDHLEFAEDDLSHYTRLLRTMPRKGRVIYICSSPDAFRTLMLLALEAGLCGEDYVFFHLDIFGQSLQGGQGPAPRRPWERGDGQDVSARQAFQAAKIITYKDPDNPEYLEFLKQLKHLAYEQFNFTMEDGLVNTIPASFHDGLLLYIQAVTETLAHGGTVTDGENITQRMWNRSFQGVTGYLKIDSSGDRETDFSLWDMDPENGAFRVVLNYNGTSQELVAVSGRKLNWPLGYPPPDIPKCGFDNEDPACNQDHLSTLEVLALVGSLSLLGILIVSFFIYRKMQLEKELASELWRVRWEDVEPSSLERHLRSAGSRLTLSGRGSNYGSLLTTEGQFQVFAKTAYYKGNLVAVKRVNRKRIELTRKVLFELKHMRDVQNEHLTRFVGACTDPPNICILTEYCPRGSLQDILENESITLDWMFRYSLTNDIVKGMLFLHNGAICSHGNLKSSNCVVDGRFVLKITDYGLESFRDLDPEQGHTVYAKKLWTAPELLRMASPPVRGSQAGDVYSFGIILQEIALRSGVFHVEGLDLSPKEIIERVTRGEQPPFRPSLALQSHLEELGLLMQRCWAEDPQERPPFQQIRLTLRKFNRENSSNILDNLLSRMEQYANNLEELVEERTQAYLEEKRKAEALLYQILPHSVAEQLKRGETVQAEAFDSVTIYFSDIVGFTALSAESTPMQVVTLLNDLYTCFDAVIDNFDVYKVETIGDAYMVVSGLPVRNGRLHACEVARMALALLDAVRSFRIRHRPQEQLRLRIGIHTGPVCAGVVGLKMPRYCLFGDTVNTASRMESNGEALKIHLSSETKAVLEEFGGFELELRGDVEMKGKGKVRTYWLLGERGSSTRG
Method in brief: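 Readout is cGMP-driven firefly luciferase luminescence in HEK293 cells carrying hNpr1 and a PDE5-domain GloSensor, read before and 20 min after 0.1 nM hNppA stimulation. Cells had 2% substrate reagent for 2 h and test compound for 30 min.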

[6] = biological target: Atrial natriuretic peptide receptor 2 (Homo sapiens) (UniProt P20594); assay: Natriuretic polypeptide receptor (hNpr2) antagonism - Pilot subtype selectivity assay (AID 1347050; calls by dose curve; also: % is scaled to controls: 0 for no effect and ±100 for the full control effect)
Sequence of Atrial natriuretic peptide receptor 2 (Homo sapiens) (P20594 whole entry, looked up): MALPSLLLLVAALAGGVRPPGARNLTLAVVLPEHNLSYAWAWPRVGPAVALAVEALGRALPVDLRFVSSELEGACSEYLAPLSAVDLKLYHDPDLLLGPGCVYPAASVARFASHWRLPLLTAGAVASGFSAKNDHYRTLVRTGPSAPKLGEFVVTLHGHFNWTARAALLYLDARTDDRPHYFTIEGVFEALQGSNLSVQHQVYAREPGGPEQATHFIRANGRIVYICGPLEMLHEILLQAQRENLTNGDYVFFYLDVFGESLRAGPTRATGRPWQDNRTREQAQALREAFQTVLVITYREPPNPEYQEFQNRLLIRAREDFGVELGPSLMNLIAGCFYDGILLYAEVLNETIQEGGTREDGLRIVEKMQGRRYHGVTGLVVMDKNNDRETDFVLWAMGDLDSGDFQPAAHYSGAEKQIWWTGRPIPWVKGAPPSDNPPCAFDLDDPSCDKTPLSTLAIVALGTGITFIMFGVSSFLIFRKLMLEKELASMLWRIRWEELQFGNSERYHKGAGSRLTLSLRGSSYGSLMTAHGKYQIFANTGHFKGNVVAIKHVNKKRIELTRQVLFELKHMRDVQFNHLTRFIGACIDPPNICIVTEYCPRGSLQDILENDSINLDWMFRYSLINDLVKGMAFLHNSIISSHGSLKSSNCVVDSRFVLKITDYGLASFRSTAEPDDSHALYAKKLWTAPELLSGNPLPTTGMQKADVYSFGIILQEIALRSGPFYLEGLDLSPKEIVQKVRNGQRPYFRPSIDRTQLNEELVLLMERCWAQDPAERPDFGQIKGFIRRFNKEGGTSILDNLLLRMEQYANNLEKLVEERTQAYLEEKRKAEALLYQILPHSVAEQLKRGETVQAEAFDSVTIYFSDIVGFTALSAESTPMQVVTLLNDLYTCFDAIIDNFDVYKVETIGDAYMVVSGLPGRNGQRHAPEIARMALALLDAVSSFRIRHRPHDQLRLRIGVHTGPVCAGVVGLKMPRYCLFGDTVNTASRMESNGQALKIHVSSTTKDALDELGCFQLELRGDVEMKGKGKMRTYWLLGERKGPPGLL
Method in brief: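 Pilot selectivity screen against hNpr2: HEK293 cGMP-sensor cells are treated with LOPAC1280 compounds, then with hNppC peptide at 1 nM final. The cGMP-driven luminescence change over 20 min at room temperature is the read-out.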

[7] = NS1 protein of Zika virus - qHTS assay to identify small molecule inhibitors in human HEK 293 cells (AID 1347053);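 also: series mostly up to about 46 µM; plate controls were infected untreated cells for no effect and uninfected cells for full effect; nearly all actives have a fitted effect of over 55% in size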
Method in brief: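 HEK 293 cells, seeded 20 h at 37 C, were pretreated with compound 1 h, then infected with ZIKV MR766 (MOI = 0.5) for 24 h. NS1 was read by TR-FRET with two anti-NS1 antibodies, normalized to uninfected and infected wells.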

[8] = biological target: T2, Tyrosine-protein phosphatase non-receptor type substrate 1 (Homo sapiens) + Leukocyte surface antigen CD47 (Homo sapiens) (UniProt P78324+Q08722); assay: CD47-SIRPalpha protein protein interaction - LANCE assay qHTS validation (AID 1347057; active = well fitted curve in the direction sought with a large enough effect in the signal ratio, with a control signal flat, not every such curve was filed as active; the % refers to the signal ratio; also: series mostly up to about 38 µM; 0% is about no effect)
T2 sequence (P78324 whole entry, looked up): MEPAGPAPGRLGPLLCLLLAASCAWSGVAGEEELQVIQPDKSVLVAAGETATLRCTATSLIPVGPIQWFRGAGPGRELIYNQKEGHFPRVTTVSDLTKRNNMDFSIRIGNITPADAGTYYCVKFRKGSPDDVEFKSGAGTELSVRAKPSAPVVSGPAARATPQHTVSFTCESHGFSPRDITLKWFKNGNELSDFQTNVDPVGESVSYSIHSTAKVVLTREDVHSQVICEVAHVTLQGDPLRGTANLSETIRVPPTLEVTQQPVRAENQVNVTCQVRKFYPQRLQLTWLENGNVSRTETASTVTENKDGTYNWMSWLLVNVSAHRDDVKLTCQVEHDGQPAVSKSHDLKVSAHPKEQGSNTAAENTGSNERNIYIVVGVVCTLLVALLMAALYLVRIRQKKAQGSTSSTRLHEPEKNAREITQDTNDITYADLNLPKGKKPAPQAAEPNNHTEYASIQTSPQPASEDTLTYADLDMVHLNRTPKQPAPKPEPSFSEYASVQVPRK
T2 sequence (Q08722 whole entry, looked up): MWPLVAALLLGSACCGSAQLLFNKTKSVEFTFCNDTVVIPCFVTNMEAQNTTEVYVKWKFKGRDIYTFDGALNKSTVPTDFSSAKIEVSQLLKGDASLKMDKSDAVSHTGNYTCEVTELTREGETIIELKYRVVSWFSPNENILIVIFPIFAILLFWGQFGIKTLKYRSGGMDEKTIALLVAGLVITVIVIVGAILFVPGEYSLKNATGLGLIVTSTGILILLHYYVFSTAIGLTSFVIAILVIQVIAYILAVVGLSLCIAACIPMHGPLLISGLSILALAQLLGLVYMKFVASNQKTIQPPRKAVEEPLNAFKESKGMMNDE
Method in brief: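 First, His-tagged CD47 and Eu-labelled anti-His antibody met the compound for 30 min; next, site-specifically biotinylated SIRPalpha was added for 30 min; finally streptavidin-APC was added before reading the TR-FRET ratio.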

[9] = biological target: T2, Tyrosine-protein phosphatase non-receptor type substrate 1 (Homo sapiens) + Leukocyte surface antigen CD47 (Homo sapiens); assay: CD47-SIRPalpha protein protein interaction - Alpha assay qHTS validation (AID 1347059);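 also: bead proximity luminescence from CD47 binding SIRPalpha after compound preincubation with SIRPalpha; % is scaled to controls: 0 for no effect and ±100 for the full control effect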
Method in brief: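 Binding is measured by AlphaScreen proximity: Ni-NTA acceptor beads capture His-CD47, streptavidin donor beads capture biotin-SIRPalpha. Each of three additions (SIRPalpha with compound, CD47, beads) incubates 30 min at room temperature protected from light.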

[10] = biological target: Parathyroid hormone/parathyroid hormone-related peptide receptor (Homo sapiens) (UniProt Q03431); assay: qHTS for PTHR1 Agonists: Optimization Screen against the NCGC LOPAC library (AID 1347079);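 also: GloSensor cAMP luminescence in HEK-293 GP2 cells expressing human PTHR1 with IBMX; 0% is about no effect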
Method in brief: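 Compounds were tested across a qHTS titration. PTHR1-expressing GP2 cells report cAMP rises via GloSensor luminescence after 1 hr compound exposure at 37C with IBMX present.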

[11] = test system: Zika virus NS2B-NS3 protease (unlinked); assay: Optimization of GU AMC qHTS for Zika virus inhibitors: Unlinked NS2B-NS3 protease assay (AID 1347151); also: potency is read from the fitted curve at half-maximal effect; nearly all actives have a fitted effect of over 80% in size
Method in brief: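 Noncovalent complex of NS2B hydrophilic domain and NS3 protease domain, 25 nM final, in 10 mM Tris-HCl pH 8.0, 0.01% Tween 20. AMC fluorescence change over 15 min at room temperature was fitted to a 4-parameter Hill equation.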

[12] = biological target: Lysine-specific demethylase 5B (Homo sapiens) (UniProt Q9UGL1); assay: Optimization screen for KDM5B Histone Demethylases FDH coupled qHTS against the LOPAC library (AID 1347166); also: 0% is about no effect
Method in brief: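 KDM5BDeltaAP (200nM final) preincubated 10 min with compound, then 12.5uM H3K4Me3, 25uM a-ketoglutarate, ascorbate, Fe(II), NAD+ and FDH added; 50mM HEPES pH 7.5, 0.01% Tween-20. NADH fluorescence (340/450 nm) change over 30 min, room temperature.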

[13] = qHTS to identify inhibitors of the type 1 interferon - major histocompatibility complex class I in skeletal muscle: primary screen against the NCATS LOPAC collection (AID 1347405);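 also: lytic HiBiT luminescence reporting HLA-B protein level; % is scaled to controls: 0 for no effect and ±100 for the full control effect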
Method in brief: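 Immortalized human C25cl48 myoblasts with HiBiT knocked into endogenous HLA-B*08:01 were stimulated with 4.0 ng/ml IFN-beta and given compounds in a 7-point, 1:4.3 titration from 46 uM final; after 24 hrs, lytic HiBiT luminescence was read.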

[14] = qHTS for inhibitors of adenylyl cyclases using a fission yeast platform: a pilot screen against the NCATS LOPAC library (AID 1347410);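 also: plate controls were DMSO vehicle for no effect and DPI positive control for full effect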
Method in brief: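 S. pombe CHP2027 (AC9-GNAS-PDE4D2) carrying a PKA-repressed fbp1-GFP reporter was exposed to LOPAC compounds (final up to 57 µM) for 18 h at 30C in the dark, in EMM with histidine, lysine and uracil; GFP gain-of-signal read by laser scanning cytometry.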

[15] = Validation qHTS assay for inhibitors of Activation Induced Cytidine Deaminase (AID): UDG Counterscreen signal (AID 1347427); also: 0% is about no effect
Method in brief: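 Counterscreen read of UDG activity (2 U/mL, 4/3x) in the FRET deamination format with AID (1 uM, 4/3x), DJC20/DJC23 substrates (250 nM, 4x), 4 h at room temperature. NaOH stop, fluorescence at 560 ex/665 em.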

[16] = biological target: Single-stranded DNA cytosine deaminase (Homo sapiens) (UniProt Q9GZX7); assay: Validation qHTS assay for inhibitors of Activation Induced Cytidine Deaminase (AID): AID signal (AID 1347429); also: % is scaled to controls: 0 for no effect and ±100 for the full control effect
Sequence of Single-stranded DNA cytosine deaminase (Homo sapiens) (Q9GZX7 whole entry, looked up): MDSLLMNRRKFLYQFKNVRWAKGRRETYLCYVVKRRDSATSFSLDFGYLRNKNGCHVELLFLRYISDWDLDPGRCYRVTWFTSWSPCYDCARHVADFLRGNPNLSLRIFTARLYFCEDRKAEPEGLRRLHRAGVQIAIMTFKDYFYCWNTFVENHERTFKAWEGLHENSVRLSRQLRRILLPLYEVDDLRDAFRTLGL
Method in brief: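 AID and UDG were combined and compounds added at final up to 114 uM, then DJC20/DJC23 FRET substrate was added for 4 hr at room temperature. NaOH was then added for 30 min before fluorescence was read at 540/590 nm.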

[17] = Primary qHTS for inhibitors of La Crosse Virus (LACV) - induced cell death in SH-SY5Y cells (AID 1508616);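 also: top concentration of the series differs between compounds; 0% = infected DMSO wells and 100% = uninfected DMSO wells; higher means more rescue of cells from virus-induced death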
Method in brief: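 Luminescent ATP readout (ATPLite 1step, 5 min room temperature) measured rescue from LACV-induced death after 6 days of infection at 0.01 MOI; normalized to infected DMSO wells and uninfected DMSO wells.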

[18] = Primary qHTS for small molecule stabilizers of the endoplasmic reticulum resident proteome: Secreted ER Calcium Modulated Protein (SERCaMP) assay (AID 1508630); also: % is scaled to controls: 0 for no effect and ±100 for the full control effect
Method in brief: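 GLuc-SERCaMP-expressing SH-SY5Y cells, pretreated 16 h with compound, are challenged with thapsigargin to empty ER calcium stores; after 4 h, coelenterazine is added directly to the medium and luminescence is imaged.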

Papain (Carica papaya) = Papain (Carica papaya) (UniProt P00784); assay: Primary qHTS assay for inhibitors of the protease papain (AID 1645873)
Sequence of Papain (Carica papaya) (P00784 whole entry, looked up, the tested form may be a part): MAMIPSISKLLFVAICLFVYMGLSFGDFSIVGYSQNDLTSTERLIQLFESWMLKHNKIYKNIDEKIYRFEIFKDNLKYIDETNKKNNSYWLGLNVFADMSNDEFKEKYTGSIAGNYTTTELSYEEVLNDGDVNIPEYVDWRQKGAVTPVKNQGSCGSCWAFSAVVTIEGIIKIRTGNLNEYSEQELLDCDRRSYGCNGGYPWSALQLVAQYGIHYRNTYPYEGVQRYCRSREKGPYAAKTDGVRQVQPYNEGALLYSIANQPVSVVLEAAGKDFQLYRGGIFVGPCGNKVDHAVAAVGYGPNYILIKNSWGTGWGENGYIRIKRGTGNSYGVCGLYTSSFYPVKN

[19] = Primary qHTS for inhibitors of nuclear receptor binding SET domain protein 2 (NSD2) in an isogenic RCH-ACV NSD2 p.E1099K mutant (9B) (AID 1645876); also: % is scaled to controls: 0 for no effect and ±100 for the full control effect; nearly all actives have a fitted effect of over 70% in size
[20] = biological target: Metallo-beta-lactamase type 2 (Klebsiella pneumoniae) (UniProt C7C422); assay: qHTS to identify inhibitors of the New Delhi Metallo-beta-lactamase (NDM): assay validation screen against the NCATS LOPAC Collection (AID 1794843)
Method in brief: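 NDM-1 at 2 nM final in 50 mM HEPES pH 7.0 with 1 uM ZnSO4 and 0.01% Tween20 was preincubated with library compounds in DMSO. Nitrocefin (50 uM stock) was then added, and absorbance at 485 nm was read at the kinetic plateau.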

[21] = biological target: Glutathione peroxidase 1 (Homo sapiens) (UniProt P07203); assay: Primary qHTS Assay for Inhibitors of Recombinant Selenoprotein Glutathione Peroxidase 1 (GPX1) (AID 1845191); also: nearly all actives have a fitted effect of over 65% in size
Sequence of Glutathione peroxidase 1 (Homo sapiens) (P07203 whole entry, looked up): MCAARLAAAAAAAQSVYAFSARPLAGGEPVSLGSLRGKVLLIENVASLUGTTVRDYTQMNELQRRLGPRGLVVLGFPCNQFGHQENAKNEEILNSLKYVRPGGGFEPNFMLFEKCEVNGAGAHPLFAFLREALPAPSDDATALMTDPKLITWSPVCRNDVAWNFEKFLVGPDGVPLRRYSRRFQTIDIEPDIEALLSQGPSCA
Method in brief: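 10 nM GPX1 + cpd, 30 min RT; start w/ 1 mM GSH, 0.5 mM cumene hydroperoxide, 0.5 mM NADPH, 100 nM GR, 0.01% BSA; buffer 50 mM Tris-HCl pH 7.5, 2 mM EDTA, 150 mM NaCl; Fl 340/450, 0 & 15 min.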

[22] = biological target: Phospholipid hydroperoxide glutathione peroxidase GPX4 (Homo sapiens) (UniProt P36969); assay: Primary qHTS Assay for Inhibitors of Recombinant Selenoprotein Glutathione Peroxidase 4 (GPX4) (AID 1845192); conditions: outcome: dose series up to 50 µM unless noted; also: series mostly up to about 50 µM; % is scaled to controls: 0 for no effect and ±100 for the full control effect; nearly all actives have a fitted effect of over 65% in size
Sequence of Phospholipid hydroperoxide glutathione peroxidase GPX4 (Homo sapiens) (P36969 whole entry, looked up): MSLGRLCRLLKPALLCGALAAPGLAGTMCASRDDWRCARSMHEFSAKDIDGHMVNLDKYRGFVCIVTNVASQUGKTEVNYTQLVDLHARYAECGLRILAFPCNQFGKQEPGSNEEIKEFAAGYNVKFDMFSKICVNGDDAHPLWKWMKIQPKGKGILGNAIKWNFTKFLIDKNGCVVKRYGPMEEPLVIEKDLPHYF
Method in brief: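 NADPH consumption, followed by fluorescence at 340/450 nm between 0 and 15 min, reports GPX4 activity via coupled glutathione reductase (100 nM). Enzyme 200 nM was pre-exposed to compound 30 min; 0.5 mM cumene hydroperoxide and 1 mM GSH served as substrates.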

[23] = qHTS drug screen for cell cycle checkpoint inhibitors in PARPi-resistant BRCA-mutant ovarian cancer cell lines. (AID 1963452; calls by dose curve); conditions: PEO1/OlaR viability, CellTiter-Glo luminescence, 96 h, stronger effect = lower value
Method in brief: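 PEO1, PEO4 and PEO1/OlaR ovarian cancer cells, 600 per well, exposed 96 h at 37C to a dilution series. Viability read by CellTiter-Glo luminescence, normalized to DMSO and empty wells; activity summarized as Z-AUC.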

CCc1ccc(/C=C2/SC(=S)NC2=O)cc1
0.677: Z-AUC ([23]; measured here: PEO1 parental Z-AUC)
active: Potency [11] 23.8 µM
0.763: Z-AUC ([23]; measured here: PEO4 Z-AUC)
inactive: Potency [1] | outcome [2] | outcome [3] | max response [4] 30.7% | Potency [5] | Potency [6] | outcome [7] | outcome [8] | Potency [9] | outcome [10] | outcome [12] | Potency [13] | outcome [14] | outcome [15] | Potency [16] | outcome [17] | Potency [18] | Potency (Papain (Carica papaya)) | Potency [19] | Potency [20] | Potency [21] | Potency [22] | Z-AUC [23] 0.0868
